These results are taken from PubChem BioAssay AID493216 (National Center for Advancing Translational Sciences (NCATS), 2011).

The target in this assay is Polyunsaturated fatty acid lipoxygenase ALOX12 (Homo sapiens) (UniProt P18054). Briefly: Inhibitors of 12-hLO (12-human lipoxygenase): Cuvette-Based Hit Assay for Validation of Followup Compounds. The following applies: purified 12-hLO, cuvette absorbance 234 nm. The protocol: The enzyme activity of 12-hLO was determined by a direct measurement of product formation by monitoring the absorbance at 234 nm in a 2 mL cuvette. IC50 values of inhibitors were obtained by measuring the enzymatic rate at a variety of concentrations (Carroll et al, Segraves et al). This assay was used to validate actives or inconclusive putative inhibitors identified in the primary screen (see related BioAssay AIDs). Assay Provider: Holman, T.R., University of California, Santa Cruz Screening Center PI: Austin, Christopher P. Screening Center: NIH Chemical Genomics Center
Polyunsaturated fatty acid lipoxygenase ALOX12 (Homo sapiens), sequence (P18054 whole entry, looked up): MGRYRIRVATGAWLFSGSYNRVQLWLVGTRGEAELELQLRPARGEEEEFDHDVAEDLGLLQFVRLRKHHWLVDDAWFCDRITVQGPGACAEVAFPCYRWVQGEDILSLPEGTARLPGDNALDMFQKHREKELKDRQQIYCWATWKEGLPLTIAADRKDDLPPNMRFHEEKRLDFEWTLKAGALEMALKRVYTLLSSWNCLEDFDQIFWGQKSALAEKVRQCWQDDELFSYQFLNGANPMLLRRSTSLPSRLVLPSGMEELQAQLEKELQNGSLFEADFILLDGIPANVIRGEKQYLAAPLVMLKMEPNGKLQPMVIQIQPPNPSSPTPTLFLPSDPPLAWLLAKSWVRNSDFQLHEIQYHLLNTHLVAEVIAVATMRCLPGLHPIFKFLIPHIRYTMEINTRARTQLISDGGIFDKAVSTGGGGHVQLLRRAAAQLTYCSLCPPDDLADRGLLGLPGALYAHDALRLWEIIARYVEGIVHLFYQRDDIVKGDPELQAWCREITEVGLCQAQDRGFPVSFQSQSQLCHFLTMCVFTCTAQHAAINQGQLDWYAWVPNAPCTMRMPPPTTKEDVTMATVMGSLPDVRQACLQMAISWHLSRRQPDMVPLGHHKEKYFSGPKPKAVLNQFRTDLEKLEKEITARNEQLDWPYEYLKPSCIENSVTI
For control experiments, 2 mL of substrate buffer (10 uM arachidonic acid / 25 mM HEPES / 0.01% (v/v) Triton X-100, pH 8.0) was aliquoted in a cuvette with a magnetic stir bar. After equilibrium was ensured, an aliquot of inhibitor solvent was added (DMSO), and equilibrium was once again assured. The reaction was started by adding enzyme to the cuvette and the reaction was followed until completed. The inhibition experiments were performed as above, except the actual inhibitory compound was added instead of vehicle. To achieve an IC50, typically 5 concentrations of the inhibitor were studied. If the inhibitor concentration was constant, then five different reaction volumes were used. […] 3; No change in absorbance ensured. […] 5; No change in absorbance ensured. […]

Calls of active or inactive are those of the source. Calls come from the whole dose curve.

For the compound `CC(Oc1ccc(Cl)cc1Cl)C(=O)Nc1ccc(S(=O)(=O)Nc2cnc3ccccc3n2)cc1` (stereo unspecified), the Potency was 22.6 µM (active).
